# Data: ChEMBL document CHEMBL3988442, “University of Dundee, Small-Polar-MMV Screening Library” (2021)
# The whole screen tested about 48,000 compounds, of which about 13,000 (27%) showed an effect of 50% or more. Some of the results follow.
# Tested on: Wolbachia pipientis
# Assay: Anti-Wolbachia Cell-Based Screen
# Format: functional
# Design: scale not given: in the data most compounds retested in dose-response had high values
# Settings: 5 µM
row,Structure (SMILES),Percent Effect [%]
1,O=C(CS(=O)(=O)CC1CCCCC1)NC1CCCCNC1=O (stereo not given),-2.84
2,O=C(CC1CC1)NCc1cn2c(n1)CN(Cc1cccc(F)c1)CC2.O=C(O)C(F)(F)F,2.246
3,Cc1nc(NC2CCOCC2)cc(C2CCN2S(C)(=O)=O)n1 (stereo not given),120.8
4,CCOC(=O)C1CN(S(=O)(=O)CC)Cc2ncn(CC)c21 (stereo not given),10.83
5,O=C(c1ccc(-c2cccs2)cc1F)N1CCN(CCO)CC1,-12.79
6,Cc1cccc(C2(CNC(=O)CCN3C(=O)CCC3=O)CCCC2)c1,3.863
7,Cc1cnn(CCNCc2ccc(F)cc2Cl)c1,-9.942
8,COc1cc(C)c(CNC(C)c2csc(C)n2)cc1OC (stereo not given),-9.97
9,CC(C)c1cc(NCC2(Cn3cccn3)CC2)n2nccc2n1,-2.27
10,O=C(C1CN(c2ncc(F)cn2)CC12CCOCC2)N1CCOCC1 (stereo not given),-0.101
11,CCOCCCNc1ncc(-c2onc(C)c2C)c(-c2ccco2)n1,100.1
12,NC(=O)Nc1cccc(C(=O)N(Cc2ccncc2)C2CC2)c1,8.655
13,CSc1ccc(CNC(c2ccccc2)c2nccn2C)cc1 (stereo not given),-1.677
14,COc1ccc(-c2csc(N)c2C#N)cc1OC,-8.208
15,O=C1CC(c2cccs2)Cc2[nH]c(=O)ccc21 (stereo not given),3.972
16,Cc1nnc([C@@]23CCO[C@@H]2CCN(Cc2nccs2)C3)o1,93.98
17,O[C@@H]1C[C@@H](c2nc(-c3ccccc3)no2)N(C2CCOCC2)C1,-15.45
18,N#CC(NC(=O)CC1CCSCC1)c1cnn(-c2ccccc2)c1 (stereo not given),-2.178
19,Cc1c(C2CCCN(C(=O)c3cccnc3)C2)n2c(nc1=O)CCC2 (stereo not given),104.3
20,Cc1nc(-c2cnn(C)c2)sc1C(=O)NCc1cccc(CN(C)C)c1,4.14
21,CCN(C(=O)NCc1ncc(C)c(OC)c1C)C(C)c1cccnc1 (stereo not given),-16.66
22,CC(C)CN1C(=O)C2(CCN(Cc3ccsc3)C2)c2ccccc21.O=C(O)C(F)(F)F (stereo not given),118.8
23,CCCN1CCC(N2CCC(Cn3cc(CC(C)O)nn3)CC2)CC1 (stereo not given),-21.76
24,CNC(=O)Cc1noc(Cc2ccc3c(c2)CCCC3)n1,11.56
25,CCCN1C(=O)C2(CCCCC2)NC1c1c[nH]nc1-c1cccnc1 (stereo not given),-6.37
26,COCc1cn(CC2CCN(Cc3nc(C)c[nH]3)CC2)nn1,122.2
27,Cc1nc(C)n(CC2CCCCN2CC(=O)Nc2cc(C)on2)n1 (stereo not given),106.4

row,Structure (SMILES),Percent Effect [%]
1,CN1CCC(O)(CNCc2ccc(F)c(C(F)(F)F)c2)CC1,-14.25
2,Cc1ccccc1CN(CCN(C)C)Cc1ncc[nH]1,-7.334
3,CN(C)C(=O)CNC(=O)c1cc(Br)c2c(c1)OCCO2,-3.612
4,Cc1ccc(S(=O)(=O)NCC2CNCCOC2)cc1Cl (stereo not given),-1.884
5,CSC(C)C(=O)N1CCCN(c2ncccc2C#N)CC1 (stereo not given),94.48
6,Cc1n[nH]c(C)c1CCN(C)C(=O)c1ccc(CN2CCCCC2)cc1,-26.72
7,CCc1nc(C2CCCN(C(=O)c3cccc(C(N)=O)c3)C2)no1 (stereo not given),115.3
8,COc1c(NC(=O)N(C)CCOc2ccccc2)c(C)nn1C,-49.81
9,COc1ccc(NC(=O)NC(C)c2nc[nH]n2)cc1 (stereo not given),-2.331
10,O=C1N(CC2CCC2)CCCC12CCN(S(=O)(=O)c1cccnc1)C2 (stereo not given),16.59
11,CCS(=O)(=O)N1C[C@@H](OCc2cccnc2)[C@H]2OCCC[C@H]21.O=C(O)C(F)(F)F,-26.44
12,Cc1cc(C(C)(O)CNC(=O)CCOCC(C)C)c(C)o1 (stereo not given),51.29
13,Cc1ccc(-c2nc(CN3CCOC(Cn4cccn4)C3)cs2)o1 (stereo not given),-10.9
14,COCC(=O)Nc1ccc2c(c1)CN(C(=O)c1ccco1)CC2,105.1
15,O[C@@H]1C[C@@H](c2nc(-c3cccnc3)no2)N(C2CCOCC2)C1,9.041
16,COc1ccc(CC(=O)N(C)Cc2nnc3ccccn23)cc1,2.883
17,CCOC1CC2(CCN(c3cnccn3)CC2)c2ccccc21 (stereo not given),15.96
18,CCN(CC)C(=O)[C@@H]1C[C@@H](N)CN1c1nc(N2CCCC2)nc(C)c1C,-2.729
19,CCc1nsc(N2CCCN(C(=O)c3ccc(CC)o3)CC2)n1,0.3515
20,N[C@@H]1c2ccccc2C2(CCN(C(=O)c3ccc(CO)o3)CC2)[C@H]1O,13.24
21,Cc1[nH]/c(=N\C(=O)c2csc(NCC(C)C)n2)sc1C,1.657
22,O=C(Nc1cc(C(F)(F)F)c[nH]c1=O)C1CCCO1 (stereo not given),93.32
23,Cc1cc(C2NC(=O)CN2Cc2ccc(Br)cc2)cc(C)c1O (stereo not given),98.83
24,CN1CCC(N[C@@H]2CO[C@H](CNC(=O)Nc3ccccc3)[C@H]2O)CC1,-15.1
25,CC(=O)N1CCN(C(=O)C(C)Nc2ccc3ncsc3c2)CC1 (stereo not given),-9.61
26,COc1ccc(C(=O)Cn2cnnc2[S+](C)[O-])cc1Cl (stereo not given),-30.86
27,CC(=O)NCCc1ccc(S(=O)(=O)N(CC(C)C)C(C)C)s1,-14.51

row,Structure (SMILES),Percent Effect [%]
1,CCN(Cc1ccc2c(c1)OCO2)S(=O)(=O)N(C)C,94.54
2,Cc1nccn1C1CCCN(C(=O)c2ccc3c(c2)OCCCO3)C1 (stereo not given),112.3
3,Cc1n[nH]cc1CNCC1(c2ccc3c(c2)OCO3)CCOCC1.Cl,4.447
4,O=C1CCC[C@]2(CN(S(=O)(=O)N3CCOCC3)C[C@H]2c2cccnc2)N1,174.7
5,CCn1cc(S(=O)(=O)N2CCC3(CCCN(CC4CCC4)C3=O)C2)cn1 (stereo not given),-1.219
6,CN(C)CC1(O)CCCN(c2noc(-c3ccccc3)n2)CC1 (stereo not given),-6.371
7,CC(O)CN1CCN(C(=O)CN(C)c2cnccn2)CC1 (stereo not given),-17.8
8,O=C(NCc1ccco1)[C@H]1CC[C@@H]2[C@@H](CCN2Cc2cccnc2)O1.O=C(O)C(F)(F)F.O=C(O)C(F)(F)F,-10.47
9,CCOCC(O)CN1CCN(C(=O)c2ccncc2)CC1 (stereo not given),2.226
10,O=C(C1CCCO1)N1CC[C@@H]2CN(Cc3ccccc3)S(=O)(=O)[C@@H]2CC1 (stereo not given in full),-10.05
11,Cc1nc(N2CCC3(CCCNC3=O)C2)nc2c1CCCC2 (stereo not given),1.379
12,Cc1occc1C(=O)N1CCC2(CCN(C(=O)c3cccnc3)C2)CC1.O=C(O)C(F)(F)F,124.8
13,CC(Cn1cccn1)NC(=O)CCc1ccc(S(N)(=O)=O)cc1 (stereo not given),6.181
14,Cn1cc(CNC(=O)Nc2ccc(S(=O)(=O)C(F)F)cc2)cn1,-23.54
15,COC(=O)c1cccc2nc([C@H]3CCN(Cc4ccccc4)C3)oc12,-1.952
16,COc1ccncc1NC(=O)C1(c2ccccc2)CC1,-4.467
17,CCC[C@@H](NC(N)=O)C(=O)N1CCc2c(Cl)cccc2C1,5.459
18,O=C(O)CCCC(=O)N1CCC(c2noc3cc(F)ccc23)CC1,110.7
19,CCOc1cc(Cl)c(CN2CCC3(CCCNC3=O)C2)cc1OC (stereo not given),104.3
20,O=S(=O)(c1ccc(F)cc1Cl)N1CCCC1c1ccncc1 (stereo not given),106.2
21,COCC1c2nnn(C)c2CCN1C(=O)Cc1ccc2c(c1)OCO2 (stereo not given),20.75
22,COc1cccc(C(=O)N2CCCCC2CNC(N)=O)c1 (stereo not given),4.596
23,O=C(C1COCCO1)N1CCN(CC(F)(F)F)c2ccccc21 (stereo not given),122.9
24,COCC(=O)NCCn1ccc2c(OC)cccc21,-0.7831
25,CCc1cn[nH]c1C1CCCN(C(=O)c2cc(C#N)c(=O)[nH]c2C)C1 (stereo not given),-3.715
26,CSCCC(=O)N1CCC(Oc2cc(C)ccc2F)(C(=O)O)CC1,3.058
27,O=C1CC2(CCN(C(=O)c3ccccn3)CC2)Oc2c(Cl)cc(Cl)cc21,107.9

row,Structure (SMILES),Percent Effect [%]
1,CCC(CC)NC(=O)Cn1cc(-c2ccccc2)cn1,106.4
2,COCCC(=O)N1CCC2(CC1)CC(c1ccccc1)CN(C)C2 (stereo not given),9.484
3,CCS(=O)(=O)N1CCc2ccc(NC(=O)Nc3ccccc3)cc21,185.4
4,O=C(CCNC(=O)C1=Cc2ccccc2OC1)NCc1ccncc1,-4.464
5,CN1CCC(N(C)CCC(=O)N2CCC(Cc3ccc(F)cc3)CC2)C1 (stereo not given),-0.3221
6,O=C(CC1CC1)N1CCC2(CC1)CN(c1ncc(F)cn1)CCO2,-18.12
7,O=C(O)c1ccnc(-c2ccnc(COc3ccc(Cl)cc3)n2)c1,-21.17
8,Cn1c(N)nnc1SCC1OCCc2ccccc21 (stereo not given),-8.673
9,Cc1cc2c(c(-c3c[nH]c(C)n3)c1)OC(CN)C2 (stereo not given),10.27
10,CCN1CCN(C[C@@H]2CN(c3ncccc3Cl)C[C@@H]2CO)CC1,-1.669
11,CC(Oc1cccc(Cl)c1)C(=O)Nc1cnn(CCN(C)C)c1 (stereo not given),-6.613
12,CCc1cnc(CN(C(C)=O)C2CCN(CCc3cccs3)C2)o1 (stereo not given),1.615
13,CCN(C)S(=O)(=O)N(CC)Cc1ccc2c(c1)OCO2,0.6799
14,CC(=O)NCC1CCN(c2cc(C)nc(-c3ccncc3)n2)CC1,110
15,CC(C)OCc1nn(C)c2c1CN(Cc1cccs1)CC2.O=CO,90.1
16,CCC(C)(C)N(C)CCOc1cccc(S(C)(=O)=O)c1,103.5
17,N#CCCN(CCC#N)C(=O)c1ccc(COc2ccccc2C#N)o1,-1.523
18,Cc1cnn(CC2CCCN2c2ncnc3c2CCC3)c1 (stereo not given),7.449
19,O=S(=O)(NCCc1nc(-c2cccnc2)n[nH]1)NCc1ccccc1,-41.46
20,Cc1nc(CN2C[C@@H]3CN(C(=O)c4ccoc4C)C[C@@H]3C2=O)cs1,-24.28
21,Cc1nc2c(c(NCCNC(=O)C(C)C)n1)Cc1ccccc1OC2,89.1
22,CCC[C@H]1CN(CCS(C)(=O)=O)C[C@@H]1NC(=O)c1ccn(C)n1,-3.531
23,COc1cc2[nH]c(=O)c(CN3CCC[C@H]3CO)cc2c(OC)c1OC,3.209
24,O=C(COC1CCCCC1)N1CCCC(n2ccnc2)C1 (stereo not given),76.06
